# Reference: PubChem BioAssay
# For some of these results: Entries with a potency or affinity are not part of this list. Active and inactive are the calls of the source. Unless noted, how the calls were made is not given here.
# Legend:
# [1] = antimalarial activity against Dd2 strain (AID 2302;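 active means growth inhibition above 50% at the single 2 µM test dose, taken to imply half-maximal potency below 2 µM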;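 further: 0% = DMSO untreated growth and 100% = chloroquine plus artemisinin killed control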); details: P. falciparum Dd2 in RBCs, LDH growth readout, 72 h; at 2 µM; hits give high values
# [2] = HepG2 cytotoxicity, primary screen, cytotoxicity control for P. falciparum antimalarial project, cell-based, ATP luminescence (AID 2303;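 active means inhibition above 50%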;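 further: 0% = DMSO wells and 100% = digitonin-killed cells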); details: HepG2 viability, 24-48 h, at 10 µM, hits give high values
# [3] = molecular target: L-lactate dehydrogenase (Plasmodium falciparum (isolate CDC / Honduras)) (UniProt Q27743); assay: PfLDH activity inhibition – cell lysate, 3D7 strain, counter-screen for P. falciparum growth inhibition project (AID 2304);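 further: 0% = vehicle and 100% = reference inhibitor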; details: P. falciparum 3D7 crude extract, LDH APAD/NBT absorbance; at 2 µM; hits give high values
# [4] = inhibition of 3D7 malaria parasite growth – strain 3D7 (AID 2306);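 further: 0% = DMSO wells and 100% = chloroquine plus artemisinin control wells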; details: P. falciparum 3D7 erythrocytic growth, LDH absorbance, 72 h; at 2 µM; hits give high values
# [5] = molecular target: Calcium-dependent protein kinase 1 (Plasmodium falciparum (isolate 3D7)) (UniProt P62344); assay: PfCDPK1 kinase inhibitors, biochemical, TCAMS library (AID 1159585; cut-off not given, nearly all actives have IC50 up to about 0.98 µM;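 further: inhibitors leave more ATP so luminescence rises with inhibition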); details: recombinant PfCDPK1, Kinase-Glo ATP depletion luminescence
# [6] = molecular target: Plasmodium falciparum protein kinase 6 (PK6, PF3D7_1337100) (UniProt Q8IDW1); assay: PfPK6 kinase inhibitors, biochemical, TCAMS library (AID 1159586); details: recombinant PfPK6, Kinase-Glo ATP depletion luminescence
# [7] = molecular target: Protein kinase 7 (PK7), Plasmodium falciparum 3D7 (PF3D7_0213400) (UniProt Q7YTF7); assay: inhibition of Plasmodium PK7 catalytic activity – biochemical, TCAMS antimalarial set, Kinase-Glo luminescence (AID 1159587); details: recombinant PfPK7, Kinase-Glo ATP depletion luminescence
# [8] = molecular target: Calcium-dependent protein kinase 4 (Plasmodium falciparum (isolate 3D7)) (UniProt Q8IBS5); assay: PfCDPK4 kinase inhibitors, biochemical, TCAMS library (AID 1159588; cut-off not given, nearly all actives have IC50 up to about 0.91 µM); details: recombinant PfCDPK4, Kinase-Glo ATP depletion luminescence
# Chain of Calcium-dependent protein kinase 4 (Plasmodium falciparum (isolate 3D7)) (Q8IBS5 whole entry, looked up): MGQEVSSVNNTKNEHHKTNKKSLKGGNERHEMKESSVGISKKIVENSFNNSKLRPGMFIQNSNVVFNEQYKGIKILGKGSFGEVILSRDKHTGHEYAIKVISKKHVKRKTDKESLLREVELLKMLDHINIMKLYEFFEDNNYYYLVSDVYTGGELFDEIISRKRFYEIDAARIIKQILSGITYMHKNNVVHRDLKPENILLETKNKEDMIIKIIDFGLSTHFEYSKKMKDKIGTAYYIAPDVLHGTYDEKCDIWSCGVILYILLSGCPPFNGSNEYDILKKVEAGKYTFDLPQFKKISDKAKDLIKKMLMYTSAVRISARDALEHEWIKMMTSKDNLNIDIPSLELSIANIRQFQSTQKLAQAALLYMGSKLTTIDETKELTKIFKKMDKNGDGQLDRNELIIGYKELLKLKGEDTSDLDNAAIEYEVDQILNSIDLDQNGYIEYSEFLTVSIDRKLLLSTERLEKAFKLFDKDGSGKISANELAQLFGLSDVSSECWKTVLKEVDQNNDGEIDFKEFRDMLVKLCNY
# Chain of Plasmodium falciparum protein kinase 6 (PK6, PF3D7_1337100) (Q8IDW1 1-305): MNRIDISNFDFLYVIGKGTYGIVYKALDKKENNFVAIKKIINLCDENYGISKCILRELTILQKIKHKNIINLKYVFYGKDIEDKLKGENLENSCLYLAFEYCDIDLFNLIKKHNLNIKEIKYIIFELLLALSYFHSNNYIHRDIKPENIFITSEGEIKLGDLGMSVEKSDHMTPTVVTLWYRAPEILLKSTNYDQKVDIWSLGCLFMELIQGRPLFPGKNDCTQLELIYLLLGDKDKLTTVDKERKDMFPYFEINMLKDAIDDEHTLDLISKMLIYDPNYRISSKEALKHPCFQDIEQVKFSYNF
# Chain of L-lactate dehydrogenase (Plasmodium falciparum (isolate CDC / Honduras)) (Q27743 whole entry, looked up): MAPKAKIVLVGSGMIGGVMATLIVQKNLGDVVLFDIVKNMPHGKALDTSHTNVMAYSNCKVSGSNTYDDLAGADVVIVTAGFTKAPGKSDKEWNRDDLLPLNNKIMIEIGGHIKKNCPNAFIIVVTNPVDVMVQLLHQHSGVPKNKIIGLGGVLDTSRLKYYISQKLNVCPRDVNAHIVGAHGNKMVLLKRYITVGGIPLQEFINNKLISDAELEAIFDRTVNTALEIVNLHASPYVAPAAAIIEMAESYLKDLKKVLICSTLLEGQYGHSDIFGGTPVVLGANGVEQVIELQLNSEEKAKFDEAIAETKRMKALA
# Chain of Calcium-dependent protein kinase 1 (Plasmodium falciparum (isolate 3D7)) (P62344 whole entry, looked up): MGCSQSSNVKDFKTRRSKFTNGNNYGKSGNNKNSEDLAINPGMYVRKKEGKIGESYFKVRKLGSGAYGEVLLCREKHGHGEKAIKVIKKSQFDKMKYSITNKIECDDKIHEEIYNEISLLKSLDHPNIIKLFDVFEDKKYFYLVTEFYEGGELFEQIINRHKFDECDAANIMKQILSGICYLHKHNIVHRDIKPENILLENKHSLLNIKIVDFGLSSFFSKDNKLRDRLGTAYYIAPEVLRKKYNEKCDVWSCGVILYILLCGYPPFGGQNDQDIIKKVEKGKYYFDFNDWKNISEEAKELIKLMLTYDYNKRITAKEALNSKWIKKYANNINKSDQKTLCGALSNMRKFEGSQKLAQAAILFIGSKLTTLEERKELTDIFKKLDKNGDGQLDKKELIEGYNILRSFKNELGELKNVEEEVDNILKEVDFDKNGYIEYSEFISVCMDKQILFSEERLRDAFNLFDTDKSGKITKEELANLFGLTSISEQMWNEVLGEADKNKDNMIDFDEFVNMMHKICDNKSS
# Chain of Protein kinase 7 (PK7), Plasmodium falciparum 3D7 (PF3D7_0213400) (Q7YTF7 1-343): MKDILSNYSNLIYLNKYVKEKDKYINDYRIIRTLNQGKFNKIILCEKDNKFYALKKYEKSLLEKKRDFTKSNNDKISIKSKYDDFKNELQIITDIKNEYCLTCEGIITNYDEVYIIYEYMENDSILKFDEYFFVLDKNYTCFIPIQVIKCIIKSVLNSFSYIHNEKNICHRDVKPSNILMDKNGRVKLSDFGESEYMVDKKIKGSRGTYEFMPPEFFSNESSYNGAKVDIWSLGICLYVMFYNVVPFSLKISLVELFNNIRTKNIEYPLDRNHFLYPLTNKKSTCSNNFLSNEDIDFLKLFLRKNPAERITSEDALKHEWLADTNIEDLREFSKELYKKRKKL
Compound,growth inhibition [1],inhibition [2],inhibition [3],growth inhibition [4],outcome [5],outcome [6],outcome [7],outcome [8]
NC1=NC(c2ccccc2)(c2ccccc2)C(=O)N1Cc1ccc(-c2cccnc2)cc1,94% (active),15% (inactive),5% (inactive),99% (active),inactive,inactive,inactive,inactive
Oc1ccc(Nc2nc(NCC3CCCO3)c3ccccc3n2)cc1 (stereo not drawn),57% (active),7% (inactive),4% (inactive),103% (active),inactive,inactive,inactive,inactive
CO/C(=C\C=C\c1cc2cc(Cl)c(Cl)cc2[nH]1)C(=O)Nc1ccc(NCCN(C)C)nc1,56% (active),27% (inactive),-1% (inactive),93% (active),inactive,inactive,inactive,inactive
CC(C)CNCc1ccc(-c2cccc(CN(CCCN3CCN(C)CC3)C(=O)/C=C/c3ccccc3)c2)cc1,93% (active),43% (inactive),0% (inactive),95% (active),inactive,inactive,inactive,inactive
CCCNCc1ccc(-c2ccc(CN(Cc3cnc(C)cn3)C(=O)/C=C/c3ccccc3C)cc2)nc1,15% (inactive),7% (inactive),5% (inactive),95% (active),inactive,inactive,inactive,inactive
CS(=O)(=O)Nc1ccc2[nH]cc(C3CCN(CC4CCC(NC(=O)/C=C/c5ccc(Cl)c(Cl)c5)CC4)CC3)c2n1 (stereo not drawn),10% (inactive),2% (inactive),-5% (inactive),99% (active),inactive,inactive,inactive,inactive
O=C(NC1CC1)c1cnc(N2CCC(COc3cccc(F)c3)CC2)c(Cl)c1,87% (active),1% (inactive),5% (inactive),89% (active),inactive,inactive,inactive,inactive
C[C@@H](Oc1cc(-n2cnc3ccc(OCC4CCN(S(C)(=O)=O)CC4)cc32)sc1C(N)=O)c1ccccc1C(F)(F)F,50% (active),31% (inactive),5% (inactive),84% (active),inactive,inactive,inactive,inactive
COc1ccc(N2CCc3c(-c4cccc5cnccc45)cc(C)nc32)c(C)c1,-12% (inactive),20% (inactive),0% (inactive),96% (active),inactive,inactive,inactive,inactive
COc1ccc2nccc([C@@H](O)CN3CCC(NCc4ccc5c(c4)OCCO5)CC3)c2c1,92% (active),9% (inactive),-4% (inactive),101% (active),inactive,inactive,inactive,inactive
O=C(/C=C/c1ccc(C(F)(F)F)cc1)NCCCCCN1CCCN(C(=O)Nc2ccc(Cl)c(C(F)(F)F)c2)CC1,31% (inactive),64% (active),4% (inactive),99% (active),inactive,inactive,inactive,inactive
O=S(=O)(Nc1ccc2nccc(N3CCNCC3)c2c1)c1ccc2c(Cl)cccc2c1,2% (inactive),11% (inactive),-2% (inactive),100% (active),inactive,inactive,inactive,inactive
Cn1cc(C2CCN(CCCCNC(=O)c3sc(-c4ccc(C(F)(F)F)cc4)nc3CO)CC2)c2ccccc21,15% (inactive),46% (inactive),-3% (inactive),95% (active),inactive,inactive,inactive,inactive
CN(Cc1ccc(NC(=O)NC2CCN(C(=O)/C=C/c3ccc(Cl)c(Cl)c3)CC2)cc1)C1CCOCC1,14% (inactive),9% (inactive),5% (inactive),96% (active),inactive,inactive,inactive,inactive
O=C1NC(C(=O)Nc2ccccc2)C(c2ccccc2)S1 (stereo not drawn),99% (active),-4% (inactive),-1% (inactive),95% (active),inactive,inactive,inactive,inactive
CCC(C)CC(=O)Nc1ccc(OC)c(S(=O)(=O)N[C@@H]2CCN(C#N)C2)c1 (stereo partly drawn),77% (active),16% (inactive),0% (inactive),94% (active),inactive,inactive,inactive,inactive
O=C(Cc1cccc(O)c1)NCC(Cc1ccc(O)cc1)c1ccccc1 (stereo not drawn),97% (active),-1% (inactive),3% (inactive),91% (active),inactive,inactive,inactive,inactive
CCC(C)NC(=O)Nc1cccc(-c2cccc(-c3nc4c(C)cccc4[nH]3)c2)c1 (stereo not drawn),27% (inactive),3% (inactive),5% (inactive),101% (active),inactive,inactive,inactive,inactive
C[C@@H]1CN(c2cnn(Cc3cccc(NC(=O)Nc4ccc(-c5ccccc5)cc4)c3)c(=O)c2Cl)C[C@H](C)N1,67% (active),6% (inactive),1% (inactive),101% (active),inactive,inactive,inactive,inactive
O=C(Cc1ccccc1)NC(CCN1CCC(O)(c2cccc(C(F)(F)F)c2)CC1)c1ccc(Cl)c(Cl)c1 (stereo not drawn),32% (inactive),25% (inactive),1% (inactive),96% (active),inactive,inactive,inactive,inactive
CCCCCCN(CCCCCC)CCCCNc1c2ccc(Cl)cc2nc2ccc(OC)cc12,94% (active),65% (active),1% (inactive),100% (active),inactive,inactive,inactive,inactive

Compound,growth inhibition [1],inhibition [2],inhibition [3],growth inhibition [4],outcome [5],outcome [6],outcome [7],outcome [8]
CC(Cc1ccc(OCCCCOc2ccccc2)cc1)NCCc1ccc(Oc2ccccc2)cc1 (stereo not drawn),95% (active),99% (active),5% (inactive),89% (active),inactive,inactive,inactive,inactive
CC(=O)Nc1ccc(Cl)c(Cl)c1,98% (active),5% (inactive),9% (inactive),95% (active),inactive,inactive,inactive,inactive
COc1ccc2ccccc2c1CON1C(N)=NC(N)=NC1(C)C,5% (inactive),25% (inactive),-7% (inactive),94% (active),inactive,inactive,inactive,inactive
COC(=O)c1cccc(CNCc2ccc(-c3cccc(-c4nc5ccccc5[nH]4)c3)cc2)c1,46% (inactive),5% (inactive),-3% (inactive),101% (active),inactive,inactive,inactive,inactive
CN1CCCC1CCNc1ncc2c(-c3ccc(NC(=O)Nc4cc(C(F)(F)F)ccc4F)c(F)c3)nn(C)c2n1 (stereo not drawn),90% (active),100% (active),1% (inactive),99% (active),inactive,inactive,inactive,inactive
Clc1nc(Cl)c2c(ccn2Cc2ccccc2)n1,61% (active),-14% (inactive),-11% (inactive),100% (active),inactive,inactive,inactive,inactive
Oc1ccc2[nH]c(-c3cccc(F)c3)nc2c1CNCc1ccccc1,55% (active),29% (inactive),-2% (inactive),92% (active),inactive,inactive,inactive,inactive
O=C(Nc1cccc(-c2cccc(-c3nc4ccccc4[nH]3)c2)c1)c1cccnc1,14% (inactive),12% (inactive),-3% (inactive),95% (active),inactive,inactive,inactive,inactive
O=C(Nc1ccc2c(c1)OCO2)c1cc(-c2cccnc2)nc2ccc(Cl)cc12,41% (inactive),9% (inactive),-3% (inactive),89% (active),inactive,inactive,inactive,inactive
CN1CCCN(Cc2ccc(-c3cccc(NC(=O)c4cccc(C#N)c4)c3)cc2)CC1,64% (active),17% (inactive),-2% (inactive),101% (active),inactive,inactive,inactive,inactive
COc1cccc(C(=O)N2CCOC(CCN3CCC(c4ccccc4)CC3)(c3ccc(Cl)c(Cl)c3)C2)c1 (stereo not drawn),63% (active),38% (inactive),-2% (inactive),87% (active),inactive,inactive,inactive,inactive
COc1ccc2nccc(N3CCC(SCCNCc4ccc5c(n4)NC(=O)CO5)C3)c2n1 (stereo not drawn),9% (inactive),30% (inactive),-2% (inactive),101% (active),inactive,inactive,inactive,inactive
Fc1ccc2nccc(NN=CC=Cc3ccccc3)c2c1,77% (active),29% (inactive),-2% (inactive),96% (active),inactive,inactive,inactive,inactive
Cc1ccccc1C1CCN(C2CCC(NC(=O)C3=Cc4ccccc4OC3)CC2)CC1 (stereo not drawn),15% (inactive),26% (inactive),-4% (inactive),91% (active),inactive,inactive,inactive,inactive
COc1ccc(C(=O)CCC(=O)N(Cc2ccc(-c3ccc(CNCCc4ccc(S(C)(=O)=O)cc4)cn3)cc2)C(C)CN(C)C)cc1F (stereo not drawn),85% (active),13% (inactive),-8% (inactive),98% (active),inactive,inactive,inactive,inactive
O=C(Nc1cccc(C(F)(F)F)c1)Nc1cc(F)c(F)cc1Cl,98% (active),-1% (inactive),5% (inactive),83% (active),inactive,inactive,inactive,inactive
Nc1c(Cl)cc(C(O)CNCCCCCOCCc2ccc3ccccc3n2)cc1Cl (stereo not drawn),97% (active),9% (inactive),-1% (inactive),98% (active),inactive,inactive,inactive,inactive
CCN(CCCN1CCCCC1)c1cc(C)nc(Nc2ccc(C)c(Cl)c2)n1,100% (active),32% (inactive),-7% (inactive),101% (active),inactive,inactive,inactive,inactive
O=C(/C=C/c1ccc(Cl)c(Cl)c1)N1CCCC(CCCN2CCC(c3c[nH]c4ccccc34)CC2)C1 (stereo not drawn),15% (inactive),30% (inactive),-1% (inactive),89% (active),inactive,inactive,inactive,inactive
CCN(CCCN1CCCCC1)c1cc(C)nc(Nc2ccc(C)cc2Cl)n1,25% (inactive),44% (inactive),1% (inactive),93% (active),inactive,inactive,inactive,inactive
